Rows were chosen to be rich in hits. Some 1.5% of all compounds tested hit in one or more screens of this group.
Nrf2 activator: activators of Nrf2 (ARE) signaling. AID 624171. 0.31% of 410,000 active. AREc32 ARE-luciferase reporter (MCF7-derived line), luminescence, 24 h. Potency, µM (series often up to 46.1 µM), usual class: activators; also: nearly all actives have a fitted effect of over 65% in size
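AREc32 cells carrying an ARE-driven firefly luciferase reporter were seeded at 1000 cells/well in OPTI-MEM with 5% FBS, then exposed to compound for 24 hr at 37 deg C. Luminescence was read with Steady-Glo after 30 min at RT.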
12-LOX inh: inhibitors of human 12S-lipoxygenase ALOX12; AID 1671190; Potency, µM (doses to about 108 µM), most hits filed as inhibitors; purified 12hLO, xylenol orange hydroperoxide absorbance; 1.1% of 580,000 active; P18054
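Hydroperoxide product was detected by ferrous iron/xylenol orange as the 573 to 405 nm absorbance ratio. Arachidonic acid at 40 uM (final) was turned over for 30 min at room temperature by 150 nM human 12hLO, pH 7.0 Hepes buffer, after 15 min compound preincubation.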
uPA surface inh: cell surface uPA generation inhibition; AID 540303; 0.31% of 330,000 active; cell surface uPA generation assay, qHTS; Potency, µM (titrated, usually from 38.3 µM), actives largely listed as inhibitors; active = well fitted inhibition curve with a large enough effect; inconclusive = small, poorly fitted or top-dose-only effect; inactive = no such curve, though single readings can be large or run the other way; tested in mouse RAW 264.7 cells; also: nearly all actives have a fitted effect of over 55% in size
IL-2 act: activators of IL-2. IL-2 activation reporter assay, cell-based qHTS; stimulated with anti-CD3/CD4/CD28 beads; in transgenic mouse T cells. activation, % (series mostly up to about 46 µM). 0.065% of 360,000 active; in the data active = activation above about 50%; inconclusive = mostly about 30% to 49%
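Readout: EGFP and DsRed signals by fluorescent plate cytometry. Unstimulated transgenic mouse T cells received compound 60 min before antibody-bead stimulation, then incubated 18 h at 37 degrees C.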
Integrin act MD: integrin-mediated muscular dystrophy alleviation activation. alpha7betagal myoblasts, beta-gal FDG fluorescence, 48 h. AID 624291. 0.064% of 350,000 active. Potency, µM (series often up to 38.3 µM), most hits filed as activators; also: nearly all actives have a fitted effect of over 60% in size
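Alpha7betagal+/- myoblasts (passage 13) were plated 16-24 hr, then exposed to compounds (1:260 dilution of DMSO stock) for 48 hours at 37C. After MPER lysis, β-galactosidase reporter activity was read as FDG fluorescence (ex 480/em 540) after 30 minutes.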
Numbers stand for hits; [ ] = remark or other dose. Unless noted, calls follow the shape of the dose curve; as a rule, active = well fitted curve in the direction sought with a large enough effect; inconclusive = small, poorly fitted or top-dose-only effect, or another doubt; inactive = no such curve, though single readings can be large; an effect the other way counts as inactive or inconclusive.

For Clc1ccc2nc(-c3ccco3)c(Cc3ccccc3)n2c1 the results were Nrf2 activator 10µM, 12-LOX inh 18µM and IL-2 act inactive.
`O=C(c1ccc(F)cc1)N1CCC(c2nn(-c3ccc(Cl)cc3)c(=O)[nH]2)CC1` gave 12-LOX inh 35µM.
For CC(C)NC(=S)N/N=C1\CCCCc2ccccc21 the results were Nrf2 activator inactive, 12-LOX inh 39.8µM, uPA surface inh inactive, IL-2 act inactive and Integrin act MD inactive.
For COC(=O)N/N=C1\CCCc2ccccc21 the results were Nrf2 activator inactive, 12-LOX inh inactive, uPA surface inh inactive, IL-2 act inactive and Integrin act MD inactive.
`COc1ccc(C(=O)N2CCCCCCNC(=O)[C@@H]3C[C@@H](c4nc(C(C)C)no4)C[C@@H]32)cc1F` gave 12-LOX inh inactive.
For O=C1C2CCCN2C(=O)N1CCCCN1CCN(c2cccc(Cl)c2)CC1 (configuration not stated) the results were Nrf2 activator inactive, 12-LOX inh inconclusive, uPA surface inh 2.8µM, IL-2 act inactive and Integrin act MD inactive.
For FC(F)(F)c1cc(-c2cccs2)nc2sc3ccccc3c12 the results were 12-LOX inh inactive.
`Fc1ccc(CSc2nnc3ccccn23)c(Cl)c1` gave Nrf2 activator inactive, 12-LOX inh inactive, uPA surface inh inactive, IL-2 act inactive and Integrin act MD inactive.
For CNC(=O)[C@@H](C1CCCCC1)N1CCC[C@H]1C(=O)N1CCN(CCOC)CC1 the results were 12-LOX inh 16µM.
NNc1cccc2ncccc12 was read as 12-LOX inh 3.55µM.
`O=C(CN1C(=O)c2ccccc2C1=O)Nc1ccccc1` gave Nrf2 activator inactive, 12-LOX inh inactive, uPA surface inh inactive, IL-2 act inactive and Integrin act MD inactive.
`COCCn1c(SCC(=O)c2c[nH]c3ccccc23)nnc1-c1ccncc1` gave Nrf2 activator inactive, uPA surface inh inactive, IL-2 act inactive and Integrin act MD inactive.
CNc1ccc(Br)cc(C(=O)/C=C/c2cccc(OC)c2OC)c1=O was read as Nrf2 activator inactive, 12-LOX inh inconclusive, uPA surface inh inactive, IL-2 act inactive and Integrin act MD inactive.
CCc1ccc(NC(=O)c2nc3ccccc3nc2N(CC)CC)cc1 was read as 12-LOX inh inactive.
`COc1ccc(COc2ccsc2C(=O)Nc2ccc(Cl)cc2)cc1` gave Nrf2 activator 8.91µM, 12-LOX inh inactive, IL-2 act inactive and Integrin act MD inactive.
COc1ccc(NC(=O)COc2ncnc3ccccc23)c([N+](=O)[O-])c1 was read as 12-LOX inh inactive.
NC(=S)NN=C1CCC(C2CCCCC2)CC1 (configuration not stated) was read as Nrf2 activator inactive, 12-LOX inh 35.5µM, uPA surface inh inactive, IL-2 act inactive and Integrin act MD inactive.
`O=C(Nc1cccc(-c2ccc(N3CCOCC3)nn2)c1)Nc1cccc(Cl)c1F` gave 12-LOX inh inactive.
Screening CCOc1cc(C=O)cc(N=Nc2cccc([N+](=O)[O-])c2)c1O returned Nrf2 activator 10µM, 12-LOX inh inactive, uPA surface inh inactive, IL-2 act inactive and Integrin act MD inactive.
N#Cc1ccccc1Cn1cc(/C=N/Nc2ccc([N+](=O)[O-])cn2)c2ccccc21 was read as Nrf2 activator inactive, 12-LOX inh inactive, uPA surface inh inactive, IL-2 act 74 and Integrin act MD inactive.
O=C(N/N=C/c1cccs1)c1ccccc1Cl was read as 12-LOX inh inactive.
For O=C(CCCN1C(=O)NC2(CCCC2)C1=O)Nc1cccc2cccnc12 the results were 12-LOX inh inactive.
For Cc1cccc(-c2nc3cc([N+](=O)[O-])ccc3o2)c1 the results were Nrf2 activator 10µM, 12-LOX inh inactive, uPA surface inh inactive, IL-2 act inactive and Integrin act MD inactive.
For CCOC(=O)c1c(C)[nH]c(C(=O)C(C)Cl)c1C (configuration not stated) the results were Nrf2 activator 18µM, 12-LOX inh inconclusive, uPA surface inh inactive, IL-2 act inactive and Integrin act MD inactive.
Screening Cc1noc2c(NCC3CCOCC3)cc(-c3ccc(F)cc3)nc12 returned 12-LOX inh 56µM.
Screening CCCc1cc(N2CCC(NCCOC(C)C)CC2)nc(C)n1 returned 12-LOX inh inactive.
`O=c1cc(-c2ccc(O)cc2)oc2c1ccc1ccccc12` gave Nrf2 activator inactive, 12-LOX inh inactive, uPA surface inh inactive, IL-2 act inactive and Integrin act MD inactive.

Source: PubChem
